# Measurements as given in article PMC5540273 (PLoS ONE, 2017).
# How the values were obtained:
# Details in all cases: concentration: 1 μM, replicates: in singlicate; n = 1
# MINK = system: T1, MINK
# T1 construct: gene MINK1
# MKK7 = system: MKK7
# MKNK1 = system: MKNK1
# MKNK2 = system: MKNK2
# MLCK = system: T2, MLCK
# T2 construct: gene MYLK3
# MLK1 = system: T3, MLK1
# T3 construct: gene MAP3K9
# MLK2 = system: MLK2
# MLK3 = system: MLK3
# MRCKA = system: MRCKA
# MRCKB = system: T4, MRCKB
# T4 construct: gene CDC42BPB
# MST1R = system: MST1R
# MST1 = system: T5, MST1
# T5 construct: gene STK4
# MST2 = system: T6, MST2
# T6 construct: gene STK3
# MST3 = system: T7, MST3
# T7 construct: gene STK24
# MST4 = system: MST4
# MTOR = system: MTOR
# MUSK = system: MUSK
# MYLK2 = system: MYLK2
# MYLK4 = system: MYLK4
# MYLK = system: MYLK
# 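Also: KINOMEscan kinase panel screen.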
Compound,%Inh (MINK),%Inh (MKK7),%Inh (MKNK1),%Inh (MKNK2),%Inh (MLCK),%Inh (MLK1),%Inh (MLK2),%Inh (MLK3),%Inh (MRCKA),%Inh (MRCKB),%Inh (MST1R),%Inh (MST1),%Inh (MST2),%Inh (MST3),%Inh (MST4),%Inh (MTOR),%Inh (MUSK),%Inh (MYLK2),%Inh (MYLK4),%Inh (MYLK)
COC(=O)c1cccc(NC(=O)NC2CCN(c3ccnc(Nc4ccc(OC)cc4)n3)C2)c1 (centres unmarked) [GSK1379746],0%,7%,3%,2%,4%,0%,0%,0%,24%,0%,42%,0%,10%,0%,0%,19%,0%,4%,0%,0%
Cc1cnc(N)c(/C=C/c2cncc(C(=O)NCCc3ccc(Cl)cc3Cl)c2)c1.Cl [GSK190937],4%,0%,0%,2%,6%,0%,0%,0%,5%,2%,29%,0%,0%,5%,0%,6%,0%,0%,62%,20%
O=C(Nc1n[nH]c2cc(-c3ccsc3)ccc12)C1CC1 [SB-732932],67%,8%,0%,54%,65%,3%,0%,0%,13%,0%,22%,0%,34%,16%,27%,0%,11%,97.1%,22%,24%
COc1ccc(Nc2nccc(NCCNC(=O)Nc3cc(C)ccc3C)n2)cc1 [GSK1379899],0%,0%,0%,0%,0%,0%,36%,5%,1%,0%,15%,8%,0%,0%,0%,0%,0%,14%,0%,0%
CC(=O)c1c(C)c2cnc(Nc3ccn(C)n3)nc2n(C2CCCC2)c1=O,8%,0%,0%,0%,0%,0%,21%,0%,0%,5%,4%,2%,0%,10%,0%,14%,0%,0%,0%,0%
Cn1cncc1-c1cc2c(Nc3ccc(OCc4ccccc4)cc3)ncnc2cn1 [GW281179],0%,11%,0%,47%,0%,0%,0%,15%,21%,0%,49%,0%,0%,0%,0%,3%,12%,10%,0%,9%
Cc1c(Cn2c(C)c(C)n3c(=O)cc(N4CCOCC4)nc23)cccc1C(F)(F)F [GSK2328680],0%,0%,0%,0%,0%,0%,0%,8%,0%,6%,12%,2%,0%,6%,0%,32%,45%,7%,0%,14%
Cc1ccc(NC(=O)Nc2ccccc2)cc1-c1ccc(C(=O)Nc2ccncc2)cc1 [GSK1398471],3%,23%,3%,0%,0%,0%,0%,4%,5%,24%,29%,0%,0%,0%,0%,0%,4%,0%,3%,20%
COc1ccc2cc(-c3nc(-c4ccccc4C(C)C)[nH]c3-c3ccncc3)ccc2c1 [SB-660566],0%,0%,5%,22%,6%,0%,0%,0%,4%,1%,42%,7%,58%,0%,0%,31%,18%,15%,4%,0%
O=C1NC(=O)C(c2ccc(Cl)cc2)=C1Nc1cccc(Cl)c1 [SB-317651],0%,0%,14%,56%,0%,0%,0%,1%,0%,0%,9%,6%,43%,13%,0%,8%,7%,30%,0%,0%
CC[C@@H]1CO[C@H](C(=O)Nc2ccccc2)CN1c1cc(-c2ccc3c(N)n[nH]c3c2)nc(NC)n1 [GSK2376236],0%,0%,6%,0%,0%,0%,0%,14%,14%,0%,26%,0%,10%,0%,0%,9%,2%,8%,10%,22%
CCn1c(-c2ccccc2)nc2cnccc21 [SB-733416],0%,16%,25%,28%,0%,0%,3%,7%,0%,14%,11%,27%,6%,0%,0%,31%,16%,0%,2%,0%
CC(=O)c1c(C)c2cnc(Nc3ccc(N4CCNCC4)cn3)nc2n(C2CCCC2)c1=O,0%,0%,0%,0%,8%,0%,0%,0%,0%,35%,6%,0%,0%,5%,0%,55%,8%,6%,0%,9%
Cc1ccc(NC(=O)Nc2ccccc2F)cc1-c1ccc(C(=O)Nc2ccncc2)cc1 [GSK1398477],0%,0%,4%,0%,11%,4%,17%,33%,17%,30%,33%,22%,7%,0%,0%,11%,31%,19%,7%,23%
COc1ccc(CSc2nnc(-c3ccc4c(c3)CCO4)o2)cc1,0%,0%,0%,0%,0%,0%,15%,0%,0%,0%,13%,0%,0%,0%,0%,0%,0%,0%,3%,0%
COc1cccc(NC(=O)Nc2ccc(C)c(-c3ccc(C(=O)Nc4ccncc4)cc3)c2)c1 [GSK1398474],6%,14%,4%,24%,6%,10%,14%,31%,13%,3%,57%,18%,0%,10%,0%,0%,1%,4%,3%,31%
CCn1c(-c2c(N)noc2C)nc2cnccc21 [SB-737856],0%,0%,0%,12%,0%,0%,0%,1%,8%,1%,3%,15%,0%,0%,0%,28%,6%,7%,9%,6%
CSc1ccc(-c2nc3n(c2-c2ccncc2)CCC3)cc1 [SKF-105561],15%,1%,0%,20%,0%,0%,0%,0%,0%,0%,0%,0%,9%,0%,20%,0%,0%,3%,0%,0%
Cc1ccccc1-c1cc(-c2c[nH]nc2-c2ccccn2)ccn1 [GW680061],31%,0%,9%,0%,0%,0%,2%,0%,0%,0%,12%,0%,0%,0%,10%,30%,10%,0%,0%,1%
COc1ccc(CSc2nnc(-c3ccc4ncsc4c3)o2)cc1C(F)(F)F,0%,0%,0%,0%,0%,0%,23%,0%,0%,0%,0%,0%,0%,0%,0%,8%,1%,16%,1%,0%
CC(C)c1cc(-c2ccc3c(N)n[nH]c3c2)nc(N)n1 [GSK2250882],21%,0%,36%,82%,16%,0%,0%,18%,12%,0%,3%,0%,0%,8%,0%,11%,0%,23%,39%,26%

Compound,%Inh (MINK),%Inh (MKK7),%Inh (MKNK1),%Inh (MKNK2),%Inh (MLCK),%Inh (MLK1),%Inh (MLK2),%Inh (MLK3),%Inh (MRCKA),%Inh (MRCKB),%Inh (MST1R),%Inh (MST1),%Inh (MST2),%Inh (MST3),%Inh (MST4),%Inh (MTOR),%Inh (MUSK),%Inh (MYLK2),%Inh (MYLK4),%Inh (MYLK)
CNc1cc(-c2ccc3c(N)n[nH]c3c2)nc(N)n1 [GSK2224810],29%,0%,4%,31%,73%,7%,0%,2%,6%,8%,27%,0%,0%,24%,0%,0%,0%,64%,56%,10%
CN1c2ccc(-c3ccc(C(N)=O)cc3)cc2-c2[nH]ncc2S1(=O)=O,53%,3%,0%,0%,0%,19%,26%,3%,0%,3%,0%,0%,0%,0%,2%,14%,0%,0%,0%,73%
COc1ccc(Nc2nccc(N3CCC(NC(=O)C(C)c4ccc(Cl)cc4)CC3)n2)cc1 (centres unmarked) [GSK1379812],51%,0%,36%,5%,0%,0%,0%,52%,20%,0%,54%,44%,0%,0%,0%,3%,0%,6%,6%,4%
Fc1ccc(-c2nc3n(c2-c2ccncc2)CCS3)cc1 [GI98581],45%,0%,0%,2%,15%,3%,19%,21%,2%,25%,39%,29%,25%,0%,0%,12%,15%,14%,0%,12%
Nc1nccc(-c2c(-c3ccc(F)cc3)ncn2C2CCN(Cc3ccccc3)CC2)n1 [SB-219980],32%,0%,0%,0%,5%,11%,8%,0%,0%,20%,0%,17%,8%,0%,0%,23%,0%,0%,0%,0%
COC(=O)c1cccc(NC(=O)NC2CCN(c3ccnc(Nc4ccc(F)cc4)n3)C2)c1 (centres unmarked) [GSK1379725],0%,0%,0%,1%,0%,0%,0%,0%,4%,0%,39%,0%,0%,0%,0%,7%,0%,0%,0%,0%
COc1cccc(CNC(=O)NC2CCN(c3ccnc(Nc4ccc(F)cc4)n3)C2)c1 (centres unmarked) [GSK1379723],0%,31%,13%,8%,0%,0%,0%,0%,29%,8%,44%,11%,0%,0%,0%,15%,7%,0%,0%,0%
CS(=O)(=O)CCNCc1nc(-c2ccc3ncnc(Nc4ccc5c(cnn5Cc5ccccc5)c4)c3c2)cs1.Cl.Cl [GW569716],1%,0%,0%,23%,0%,1%,0%,0%,17%,18%,10%,3%,0%,0%,0%,17%,0%,0%,10%,0%
Cn1cncc1C(=O)NC1CCN(c2ccnc(Nc3ccc(F)cc3)n2)C1 (centres unmarked) [GSK1379717],0%,10%,0%,5%,0%,0%,0%,0%,2%,0%,34%,0%,34%,0%,0%,0%,0%,1%,0%,0%
Cc1nccc(-c2c(-c3ccc(F)cc3)ncn2CCCN2CCOCC2)n1.Cl [SB-282975],18%,0%,11%,1%,0%,0%,22%,25%,23%,0%,0%,7%,5%,0%,5%,21%,0%,6%,0%,30%
COc1ccc(Nc2nccc(N3CCC(NC(=O)c4cc5ccccc5s4)C3)n2)cc1 (centres unmarked) [GSK1379738],0%,26%,22%,11%,0%,0%,0%,0%,12%,0%,27%,0%,0%,0%,0%,15%,0%,0%,3%,11%
Nc1ncnc2occ(-c3ccc4c(c3)CCN4C(=O)Cc3cc(F)ccc3F)c12 [GSK2645446],0%,0%,0%,0%,0%,0%,10%,6%,22%,0%,11%,21%,0%,13%,0%,3%,3%,27%,7%,9%
FC(F)(F)c1ccccc1-c1cc(-c2c[nH]nc2-c2ccccn2)ccn1 [GW679396],11%,0%,5%,0%,4%,0%,0%,1%,0%,0%,13%,4%,0%,5%,0%,0%,0%,26%,0%,8%
c1ccc(-c2ccnc3[nH]ccc23)cc1 [SB-693578],19%,0%,0%,25%,0%,0%,0%,0%,15%,0%,9%,3%,4%,0%,0%,29%,0%,0%,0%,12%
Cc1cccc2c(-c3ccncn3)c(-c3ccc(F)cc3)nn12 [GW515532],0%,0%,0%,3%,0%,0%,28%,4%,0%,0%,26%,7%,0%,15%,0%,9%,12%,0%,0%,0%
Cc1c(Cn2c3ccccc3n3c(=O)cc(N4CCOCC4)nc23)cccc1C(F)(F)F [GSK2306394],0%,0%,0%,6%,0%,0%,2%,0%,0%,0%,0%,15%,12%,2%,0%,3%,6%,17%,0%,2%
COC(=O)C(Cc1ccccc1)NC(=O)NC1CCN(c2ccnc(Nc3ccc(F)cc3)n2)C1 (centres unmarked) [GSK1379714],2%,0%,0%,0%,5%,0%,0%,15%,22%,0%,39%,5%,0%,3%,0%,33%,8%,0%,13%,11%
COc1ccc(-c2coc3ccc(-c4nnc(C)o4)cc23)cc1,0%,0%,0%,0%,0%,0%,5%,1%,0%,0%,0%,0%,0%,0%,0%,5%,4%,18%,14%,0%
COc1cc2ncnc(Nc3cccc(Br)c3)c2cc1OC.Cl [GI230329],40%,0%,,56%,19%,0%,0%,24%,8%,0%,30%,0%,0%,1%,0%,0%,0%,7%,5%,0%
COc1cccc(C2=C(Nc3cc(Cl)c(O)c(Cl)c3)C(=O)NC2=O)c1 [SB-390767],0%,26%,6%,26%,0%,0%,4%,0%,0%,3%,13%,100%,29%,0%,0%,44%,5%,10%,9%,0%
Cn1cnc2c(N)ncnc21 [SKF-97623],0%,0%,38%,0%,0%,0%,0%,0%,12%,0%,0%,0%,24%,0%,0%,4%,0%,0%,0%,0%
